# NPC1 prom act = activates the NPC1 promoter; Huh7 NPC1 promoter luciferase reporter, 24 h; Potency, µM (top dose mostly 9.22 µM), for inactives: top-dose activation, usual class: activators; 320,000 compounds, 2.4% hits; AID 485313; note: % of control where 0% means no effect; nearly all actives have a fitted effect of over 60% in size
#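 Stably transfected Huh7 (NPC1 promoter→luciferase), 1500 cells/well in Opti-MEM + 10% FBS, 2 h settle, then compound 24 h at 37 °C. Luminescence after 10 min with Amplite reagent.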
# FLuc modulator = firefly luciferase modulation, counter-screen for miR-21 project | P08659 | purified FLuc, Km substrates, luminescence inhibition | Potency, µM (doses to about 57.5 µM), inactives show at the top dose activity change, negative = inhibition, usual class: inhibitors | 360,000 compounds, 6.9% hits;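 note: plate controls were vehicle for no effect and reference inhibitor for full effect; nearly all actives have a fitted effect of over 55% in size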
# Target sequence (P08659 whole entry, looked up): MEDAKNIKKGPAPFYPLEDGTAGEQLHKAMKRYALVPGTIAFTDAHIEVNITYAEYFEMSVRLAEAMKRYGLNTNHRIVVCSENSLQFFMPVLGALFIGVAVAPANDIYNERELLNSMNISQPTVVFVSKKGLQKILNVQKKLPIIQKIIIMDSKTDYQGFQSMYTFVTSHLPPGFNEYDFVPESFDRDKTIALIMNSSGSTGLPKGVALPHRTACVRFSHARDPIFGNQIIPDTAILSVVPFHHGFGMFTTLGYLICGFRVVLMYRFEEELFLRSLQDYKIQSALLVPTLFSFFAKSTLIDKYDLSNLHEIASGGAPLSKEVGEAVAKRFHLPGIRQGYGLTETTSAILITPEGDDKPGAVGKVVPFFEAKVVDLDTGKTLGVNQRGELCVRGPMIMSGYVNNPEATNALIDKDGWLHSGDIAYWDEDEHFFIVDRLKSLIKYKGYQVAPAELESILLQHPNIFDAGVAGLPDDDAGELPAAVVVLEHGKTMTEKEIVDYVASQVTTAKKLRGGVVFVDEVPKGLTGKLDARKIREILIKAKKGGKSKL
#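 Biochemical qHTS of compounds, final roughly 60 µM downward over six points, against 10 nM purified firefly luciferase using Km concentrations of substrates (10 uM D-luciferin, 10 uM ATP) in Tris acetate pH 7.5 buffer; luminescence output.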
# ELG1 genotoxic = inducers of genotoxicity in HEK293T ELG1-luciferase cells; 330,000 compounds, 1.3% hits; Potency, µM (series often up to 46 µM), for the others: at the top dose activity change, positive = activation, most hits filed as activators; HEK293T ELG1-luciferase reporter, luminescence, 16 h; note: % of control where 0% means no effect; nearly all actives have a fitted effect of over 60% in size
#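 ELG1-luciferase HEK293T cells, 2,000/well; compound pinned in; 16 hr, 37 °C, 5% CO2; ONE-Glo, 30 min RT; luminescence on CCD imager.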
# SMN2 splice up = enhancers of SMN2 splice variant expression | HEK293 SMN2-luciferase splicing reporter, luminescence, 30-36 h | Potency, µM (highest dose often 46.1 µM), for the others: at the top dose activity change, positive = activation, most hits filed as activators | 210,000 compounds, 2.8% hits | AID 1458; note: % of control where 0% means no effect; nearly all actives have a fitted effect of over 55% in size
#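 HEK293 cells carry an SMN2 minigene-luciferase reporter in which exon 7 inclusion puts luciferase in frame. Cells were seeded at 2000 cells/well, attached for 10-12 hours, then exposed to compounds for 30-36 hours at 37C before ONE-Glo luminescence.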
# Rab9 prom act = Rab9 promoter activation | 320,000 compounds, 2.8% hits | AID 485297 | Huh7 Rab9 promoter-luciferase reporter, luminescence, 24 h | Potency, µM (series often up to 9.22 µM), inactives show top-dose activation, negative = inhibition, hits mostly activators; note: % of control where 0% means no effect; nearly all actives have a fitted effect of over 60% in size
#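 Using Huh7 cells stably transfected with Rab9 promoter–luciferase, compounds were incubated 24 h at 37 °C, 5% CO2; luciferase luminescence was read 10 min after reagent addition.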
# * hit, by the source's call; ? = inconclusive; / = no result given; [ ] = another dose, or the depositor's remark. Only some compounds are listed: those with a hit (about 7.5% of all), similar ones and a draw of the others. Calls come from the whole dose curve; as a rule, active = well fitted curve in the direction sought with a large enough effect; inconclusive = small, poorly fitted or top-dose-only effect, or another doubt; inactive = no such curve, though single readings can be large; an effect the other way counts as inactive or inconclusive. Potency is the fitted concentration of half-maximal effect.
SMILES,NPC1 prom act,FLuc modulator,ELG1 genotoxic,SMN2 splice up,Rab9 prom act
CCc1ccc(C(=O)N2CCN(c3ccc(F)cc3)CC2)s1,0%,-3%,6%,-19%,-2%
O=C(c1cnn2c(C(F)(F)F)cc(-c3ccco3)nc12)N1CCCc2ccccc21,-3%,1%,-5%,2%,-4%
CCOc1ccc(OCc2ccc(C(=O)N3CCCC(C)C3)cc2)cc1 (configuration not stated),4µM*,13µM*,?,10µM*,2µM*
Cc1ccc(C)c(OCC(=O)O/N=C(\N)c2cccc([N+](=O)[O-])c2)c1,1%,-4%,0%,/,2%
CSc1ccc(/C=C/C(=O)N2CCCN(C)CC2)cc1,9%,-4%,15%,-6%,24%
CC(=O)c1ccc(NC(=O)/C=C/c2ccc(C)cc2)cc1,-5%,?,10%,12%,-8%
CCOc1c(OC)ccc2c3c(c(=O)oc12)CCCC3,1%,?,8%,-28%,-1%
COC(=O)c1ccc(-c2ccc(F)cc2)nc1C,3.5µM*,3.4µM*,?,?,3.5µM*
NNc1nncc2ccccc12,2.6µM*,/,/,13µM*,2.3µM*
O=C(COc1ccc(Cl)cc1)Nc1cccc(-c2ccc3nncn3n2)c1,-4%,?,2%,-18%,-3%
Cc1cccc(Cn2cc(SCC(=O)Nc3nccs3)c3ccccc32)c1,?,-13%,4.1µM*,9%,?
COC(=O)c1ccc(-c2nc3cc(Cl)c(N)cc3s2)cc1,0.71µM*,0.076µM*,?,1.4µM*,0.89µM*
CC(C)(CNC(=O)c1ccc(-c2ccccc2Cl)o1)N1CCOCC1,?,?,13µM*,/,?
Cc1c(NC(=O)N(C)c2ccccc2)c(=O)n(-c2ccccc2)n1C,1%,-1%,0%,/,0%
O=C1NC(=O)/C(=C/c2cc3c(cc2Br)OCO3)S1,-3%,?,1%,/,3%
COc1ccc(C)cc1NC(=O)c1cccc(C(=O)Nc2cc(C)ccc2OC)n1,-5%,0%,0%,/,1%
CCOc1ccc(C(=O)Nc2ccccc2C(=O)O)cc1,0.63µM*,0.95µM*,?,8.9µM*,1µM*
CC(C)Oc1ccc2c(c1)OC(c1ccccc1)(C(F)(F)F)NC2=O (configuration not stated),-2%,2%,1%,-1%,-5%
O=C(O)c1ccc(/C=N/NC(=O)c2ccc3c(c2)OCCO3)cc1,0%,6.7µM*,?,/,1%
Cc1ccc(N2CCN(c3ncnc4onc(-c5ccc(F)cc5)c34)CC2)c(C)c1,/,-1%,/,/,/
COC(=O)C(Cc1ccc(OC(=O)c2ccc(C)cc2)cc1)N1Cc2ccccc2C1=O (configuration not stated),?,?,9%,16µM*,?
O=C(Nc1ccc(Cl)c(S(=O)(=O)N2CCCCC2)c1)C1=COCCO1,5%,-7%,-3%,/,-2%
COC(=O)c1ccc(NC(=O)c2cccc(OC)c2)cc1,?,19µM*,?,?,?
COc1cc(CN(C(=O)c2cc3ccccc3oc2=O)C2CCS(=O)(=O)C2)cc(OC)c1OC (configuration not stated),-1%,-17%,3%,2%,0%
COc1ccc(NC(=O)CCC(=O)Nc2ccc3nc(N4CCOCC4)cc(C)c3c2)c(OC)c1,?,2.7µM*,?,/,2.5µM*
SMILES,NPC1 prom act,FLuc modulator,ELG1 genotoxic,SMN2 splice up,Rab9 prom act
O=C(Nc1ccc(Cl)cc1)N1CC=CCC1,?,17µM*,22%,-10%,?
COc1ccc(CNC(=O)c2cc(-c3ccc(C)c(C)c3)n[nH]2)cc1,/,11µM*,/,/,/
CCn1cc(C(=O)Nc2ccc(C)cc2C)c(=O)c2ccc(C)nc21,-13%,1%,-3%,-7%,-5%
O=C(c1ccc(F)cc1)N1CCN=C1c1ccccc1,1%,-1%,-2%,8%,-3%
CC1=C(CCN2CCN(C3CCCC3)C(CCO)C2)C(C)(C)CCC1 (configuration not stated),-3%,-1%,-8%,/,-11%
CC(Sc1nnc(CC(C)c2ccccc2)n1N)C(N)=O (configuration not stated),-2%,-2%,1%,/,0%
CC(=O)c1sc(-c2ccc(Cl)cc2)cc1N,4%,?,?,/,13%
COc1ccccc1/C=C/C=N/n1c(-c2cc(-c3ccccc3)n[nH]2)n[nH]c1=S,-3%,5.4µM*,4%,/,13%
COc1ccc2oc(=O)c(-c3csc(Nc4cccc(O)c4)n3)cc2c1,11%,1.7µM*,0%,?,-2%
N#Cc1nc(-c2ccc(Cl)cc2)oc1NCC1CCCO1 (configuration not stated),10%,21µM*,?,?,?
